Reference: PMC11006913

What follows are sequences tested against NKX3-2 (Homo sapiens, UniProt P78367 192-278, P234S) (assay: PBM; 200 nM protein, PBS). Details: dsDNA, one strand shown.
NKX3-2, sequence (P78367 192-278 P234S): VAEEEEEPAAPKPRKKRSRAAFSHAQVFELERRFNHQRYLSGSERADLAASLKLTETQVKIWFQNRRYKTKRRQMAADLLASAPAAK
GGACCCGA was tested, and the binding signal was 10.6 upbm affinity estimate (log intensity, higher = more binding, comparable within an allelic series). In the case of CTCTTGCC, the binding signal is reported as 11.4 upbm affinity estimate (log intensity, higher = more binding, comparable within an allelic series). With AGGTTGTG the binding signal was 10.7 upbm affinity estimate (log intensity, higher = more binding, comparable within an allelic series). GCCTGACC was tested, and the binding signal was 10.6 upbm affinity estimate (log intensity, higher = more binding, comparable within an allelic series). In the case of GACGGGAC, the binding signal is reported as 10.5 upbm affinity estimate (log intensity, higher = more binding, comparable within an allelic series).

The sequences below were run against CRX (Homo sapiens, UniProt O43186 26-111, R41L) (assay: PBM; 200 nM protein, PBS). Details: dsDNA, one strand shown.
CRX, sequence (O43186 26-111 R41L): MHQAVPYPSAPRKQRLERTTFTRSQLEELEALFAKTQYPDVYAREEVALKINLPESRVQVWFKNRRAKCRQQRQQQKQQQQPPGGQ
For GGTGTTAA, the binding signal was 10.2 upbm affinity estimate (log intensity, higher = more binding, comparable within an allelic series). In the case of CAGATTAC, the binding signal is reported as 12.3 upbm affinity estimate (log intensity, higher = more binding, comparable within an allelic series). In the case of ATTAAGCG, the binding signal is reported as 10.8 upbm affinity estimate (log intensity, higher = more binding, comparable within an allelic series). For AGCATTAA, the binding signal was 10.9 upbm affinity estimate (log intensity, higher = more binding, comparable within an allelic series). For CCTAAGCC, the binding signal was 11.2 upbm affinity estimate (log intensity, higher = more binding, comparable within an allelic series). With ATTAAGAC the binding signal was 11 upbm affinity estimate (log intensity, higher = more binding, comparable within an allelic series). For ACTAAGCT, the binding signal was 11.4 upbm affinity estimate (log intensity, higher = more binding, comparable within an allelic series). GCTAAGAC was tested, and the binding signal was 10.2 upbm affinity estimate (log intensity, higher = more binding, comparable within an allelic series). With CTAATACC the binding signal was 11.2 upbm affinity estimate (log intensity, higher = more binding, comparable within an allelic series). In the case of AGTATTAA, the binding signal is reported as 11 upbm affinity estimate (log intensity, higher = more binding, comparable within an allelic series). With CTTTATCC the binding signal was 10.7 upbm affinity estimate (log intensity, higher = more binding, comparable within an allelic series). CTAATGCC was tested, and the binding signal was 10.1 upbm affinity estimate (log intensity, higher = more binding, comparable within an allelic series). In the case of ACGCTTAA, the binding signal is reported as 10.3 upbm affinity estimate (log intensity, higher = more binding, comparable within an allelic series). In the case of CCGCTTAA, the binding signal is reported as 10.9 upbm affinity estimate (log intensity, higher = more binding, comparable within an allelic series). In the case of ATAAGCCG, the binding signal is reported as 12.3 upbm affinity estimate (log intensity, higher = more binding, comparable within an allelic series). CCTAATAC was tested, and the binding signal was 10.6 upbm affinity estimate (log intensity, higher = more binding, comparable within an allelic series). CGGCTTAG was tested, and the binding signal was 11.9 upbm affinity estimate (log intensity, higher = more binding, comparable within an allelic series). For GTCTTAAC, the binding signal was 10.3 upbm affinity estimate (log intensity, higher = more binding, comparable within an allelic series). In the case of CTTAATAC, the binding signal is reported as 11.3 upbm affinity estimate (log intensity, higher = more binding, comparable within an allelic series). In the case of AGGCTTAG, the binding signal is reported as 11.6 upbm affinity estimate (log intensity, higher = more binding, comparable within an allelic series). In the case of GCATTAGC, the binding signal is reported as 10.5 upbm affinity estimate (log intensity, higher = more binding, comparable within an allelic series). ATAATCTA was tested, and the binding signal was 12.4 upbm affinity estimate (log intensity, higher = more binding, comparable within an allelic series). CTAAGCCA was tested, and the binding signal was 10.7 upbm affinity estimate (log intensity, higher = more binding, comparable within an allelic series). ACTAAGAC was tested, and the binding signal was 10.1 upbm affinity estimate (log intensity, higher = more binding, comparable within an allelic series). CGTCTTAA was tested, and the binding signal was 10.7 upbm affinity estimate (log intensity, higher = more binding, comparable within an allelic series). In the case of CTTAATGC, the binding signal is reported as 11 upbm affinity estimate (log intensity, higher = more binding, comparable within an allelic series). With CGCATTAG the binding signal was 10.4 upbm affinity estimate (log intensity, higher = more binding, comparable within an allelic series). In the case of ACTAATAC, the binding signal is reported as 10.7 upbm affinity estimate (log intensity, higher = more binding, comparable within an allelic series). For GCTTAAGA, the binding signal was 11.1 upbm affinity estimate (log intensity, higher = more binding, comparable within an allelic series). ATCTTAAG was tested, and the binding signal was 10.8 upbm affinity estimate (log intensity, higher = more binding, comparable within an allelic series). In the case of TAAGACGA, the binding signal is reported as 10.2 upbm affinity estimate (log intensity, higher = more binding, comparable within an allelic series). CTAAGCTC was tested, and the binding signal was 11.1 upbm affinity estimate (log intensity, higher = more binding, comparable within an allelic series). In the case of CTTAAGAC, the binding signal is reported as 10.7 upbm affinity estimate (log intensity, higher = more binding, comparable within an allelic series). GAGATTAC was tested, and the binding signal was 12.3 upbm affinity estimate (log intensity, higher = more binding, comparable within an allelic series). With GTATTAGA the binding signal was 10.7 upbm affinity estimate (log intensity, higher = more binding, comparable within an allelic series).
